A selection: hits, their analogues and other compounds. The true share with any hit is near 3.8%.
697 NFkB inh: lowers PMA/ionomycin-induced NF-kB signal in 697 B cells; 697 B-cell NF-kB luciferase reporter, 16 h; inhibition, % at 4 µM; 330,000 compounds, 0.33% hits; AID 435022; in the data active = inhibition above about 35%
A1 inh: inhibitors of the anti-apoptotic protein A1, read as caspase activation; MEF A1-2A-BIM cells, Caspase-Glo 3/7 luminescence, 3 h; percent of clofoctol response, vehicle zero; AID 2462; 330,000 compounds, 0.066% hits; caspase activation, % (concentration not given with the values);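 active = over half of replicate activation scores above 10%, or exactly half above 10 with the replicate mean above 10; inconclusive = replicate mean below 10 yet half the replicates above 10; inactive = over half of replicates below 10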
Beta cell apopt: blocks beta cell apoptosis | INS-1E cytokine-induced death, ATP luminescence, 48 h; percent of positive-control rescue, neutral wells zero | protection from apoptosis, % (test concentration not listed) | 300,000 compounds, 0.8% hits;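 active = Every replicate reaches about 75%, or at least half do and their mean reaches it too, limit read from the data; inconclusive = At least half of replicates reach the limit but their mean does not; inactive = Under half of replicates reach the limit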;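 note: higher means more ATP so stronger rescue from cytokine killing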
NTR1 ag: activates human neurotensin receptor 1. 330,000 compounds, 0.17% hits. NTR1-U2OS beta-arrestin-GFP spot imaging, agonist mode. P30989. activation, % at 20 µM;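 active = activation at or above 40% of the spot to cytoplasm intensity ratio, with at least 20 cells analyzed; inconclusive = wells under 20 cells, flagged as cytotoxic or low count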
Mdm2-MdmX inh: disrupts the human Mdm2-MdmX interaction; O15151+Q00987; SaOS-2 split-luciferase Mdm2/MdmX complementation, luminescence; inhibition, % at 8 µM; 330,000 compounds, 3% hits;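 active = inhibition of at least 50% at 8 µM in the primary screen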
Target sequence (O15151 whole entry, looked up): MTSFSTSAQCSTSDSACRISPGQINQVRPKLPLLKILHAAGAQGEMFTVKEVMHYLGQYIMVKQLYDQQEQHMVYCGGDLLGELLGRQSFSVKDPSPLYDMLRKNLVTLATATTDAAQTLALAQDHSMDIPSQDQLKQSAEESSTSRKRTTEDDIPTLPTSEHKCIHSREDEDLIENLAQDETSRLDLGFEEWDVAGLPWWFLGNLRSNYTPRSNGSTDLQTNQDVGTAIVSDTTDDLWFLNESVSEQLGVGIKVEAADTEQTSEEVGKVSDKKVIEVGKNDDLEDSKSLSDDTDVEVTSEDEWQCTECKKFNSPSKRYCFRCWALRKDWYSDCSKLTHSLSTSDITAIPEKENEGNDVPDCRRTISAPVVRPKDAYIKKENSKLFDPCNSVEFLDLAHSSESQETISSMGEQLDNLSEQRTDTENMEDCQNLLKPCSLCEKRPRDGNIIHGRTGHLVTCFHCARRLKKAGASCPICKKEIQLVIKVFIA
Target sequence (Q00987 whole entry, looked up): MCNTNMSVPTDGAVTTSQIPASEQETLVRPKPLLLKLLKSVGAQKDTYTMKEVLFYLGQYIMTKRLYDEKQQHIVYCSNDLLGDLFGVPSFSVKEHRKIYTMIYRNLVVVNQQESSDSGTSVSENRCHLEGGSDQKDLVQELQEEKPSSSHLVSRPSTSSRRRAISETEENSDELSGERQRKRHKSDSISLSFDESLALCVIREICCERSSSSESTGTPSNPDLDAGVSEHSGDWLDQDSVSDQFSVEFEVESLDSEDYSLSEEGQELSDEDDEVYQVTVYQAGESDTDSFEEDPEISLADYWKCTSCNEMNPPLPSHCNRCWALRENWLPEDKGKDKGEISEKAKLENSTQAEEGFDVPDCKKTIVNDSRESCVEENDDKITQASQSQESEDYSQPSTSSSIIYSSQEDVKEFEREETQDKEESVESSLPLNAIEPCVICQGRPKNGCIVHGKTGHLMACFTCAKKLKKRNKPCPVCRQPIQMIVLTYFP
Jurkat NFkB inh: inhibitors of the PMA/ionomycin-induced NF-kB reporter in Jurkat cells; PMA/ionomycin-induced NF-kB luciferase reporter, luminescence; inhibition, % at 4 µM; 330,000 compounds, 0.53% hits; AID 435003; in the data active = inhibition above about 50%
Mdm2 MdmX conf: confirmation of human Mdm2/MdmX interaction inhibitors. shares compounds with Mdm2-MdmX inh. 10,000 compounds, 55% hits. inhibition, % at 8 µM. Mdm2-MdmX binding, luminescent assay; in the data active = inhibition above about 40%
FLuc counter: inhibits full-length luciferase, flagging false Mdm2/MdmX hits; shares compounds with Mdm2-MdmX inh; SaOS-2 full-length luciferase counterscreen, luminescence; inhibition, % at 8 µM; 6,200 compounds, 77% hits; AID 504607;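 active = mean inhibition at 8 µM reaching about 37%, which flags the compound as non-specific, limit read from the data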;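 note: p53-null SaOS-2 cells with luciferase driven by a doxycycline-inducible promoter; compound on cells about two nights before reading with doxycycline added after day one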
A number is an active result; 0 = inactive; ? = inconclusive; - = no result given.

SMILES	697 NFkB inh	A1 inh	Beta cell apopt	NTR1 ag	Mdm2-MdmX inh	Jurkat NFkB inh	Mdm2 MdmX conf	FLuc counter
CSc1nc(Cl)c(C#N)c(-c2ccc(C)cc2)n1	0	0	0	0	0	0	-	-
Cc1nc(C)n(C(Oc2ccc(Cl)cc2Cl)C(=O)C(C)(C)C)n1 (centres undefined)	0	0	-	0	0	0	-	-
COc1ccc2oc(/C=C/N(C)C)c(C(=O)c3ccc(Cl)cc3)c2c1	0	0	0	0	79	0	0	-
CCN(Cc1ccccc1)S(=O)(=O)c1ccc(C(=O)N(CCCN(C)C)c2nc3c(C)c(C)ccc3s2)cc1	0	0	-	0	97	0	46	49
COc1ccc(OC)c(-c2csc(NC(=O)CSc3nnnn3C)n2)c1	0	0	0	0	0	0	-	-
CCOC(=O)c1cc(NC(=O)c2ccccc2)c(=O)n2c1oc1ccccc12	0	0	0	0	56.1	0	0	-
NS(=O)(=O)c1ccc(N2CCOCC2)c(C(=O)NCc2cccs2)c1	0	0	0	0	0	0	-	-
Cc1ccc2nc(/N=C(\N)NC(=O)NC3CCCCC3)nc(C)c2c1	0	0	0	0	65.0	0	46.4	56.5
Cn1c(=O)c(C#N)c(-c2ccc(F)cc2)c2cc(C(=O)c3cc(Cl)cc(Cl)c3O)cnc21	0	0	0	0	82.8	0	87.0	0
COc1ccc(/C=C2\CCOC2=O)cc1	0	0	0	0	0	0	-	-
O=S(=O)(NCc1ccccc1)c1ccccc1NCc1ccc(Cl)cc1	0	-	-	0	0	-	-	-
CC(=O)c1ccc(NS(=O)(=O)c2ccc(-c3cnc(C4CC4)o3)cc2)cc1	0	-	-	0	0	0	-	-
COc1ccc(C[C@H]2CN3C(=NC[C@@H]3C(C)C)N2C[C@H](C)NC(=O)c2ccc(C)c(Br)c2)cc1	0	0	0	0	52.3	0	0	-
Clc1ccc2c(N/N=C/c3ccccc3Br)ccnc2c1	0	0	0	0	101	0	82	52
Cc1cc(C)cc(NC(=S)NCc2ccc3[nH]c4c(c3c2)CCCC4)c1	0	0	-	0	83.4	0	0	-
O=C(Nc1ccccc1)C1=C[C@H](C2CCCCC2)C[C@H](OCc2ccc(CO)cc2)O1	0	0	0	0	0	0	-	-
Cc1ccc(-n2nc3c(N4CCC(C(=O)NCCc5ccccc5C)CC4)nnc(C)c3c2C)cc1	0	0	0	0	98	0	43	53
CCOC(=O)c1oc2ccc(S(=O)(=O)n3nc(-c4ccc(Cl)cc4)cc3N)cc2c1C	0	0	0	0	62	0	54	57
CC(=O)c1ccc(NC(=O)C2=CC(c3ccco3)=NS(=O)(=O)N2C)cc1	0	0	0	0	0	0	-	-
O=C(Nc1nc(-c2ccccn2)cs1)c1cccc(S(=O)(=O)N2CCOCC2)c1	0	0	0	0	77	0	79	0
CCOC(=O)c1cnn2c(C(F)(F)F)cc(-c3ccccc3)nc12	0	0	0	0	0	0	-	-
CCOc1ccc(N(Cc2cc3ccc(C)cc3[nH]c2=O)S(=O)(=O)c2ccccc2)cc1	0	0	0	0	59	0	58	55
Cc1cccc2sc(N(CCCN(C)C)C(=O)CCc3ccccc3)nc12	0	0	0	0	60	0	0	-
Cc1ccc(Cl)cc1N1CCN(Cc2nc3c(c(=O)[nH]c(=O)n3C)n2CCc2ccccc2)CC1	0	0	0	0	64	0	0	-
CN(CCCNC(=O)c1ccccc1F)CCCNC(=O)c1ccccc1F	0	0	0	0	0	0	-	-
SMILES	697 NFkB inh	A1 inh	Beta cell apopt	NTR1 ag	Mdm2-MdmX inh	Jurkat NFkB inh	Mdm2 MdmX conf	FLuc counter
COc1ccc(-c2nc(CN3CCN(c4cc(C)nc(C)c4)CC3)c(C)o2)c2ccccc12	0	0	0	0	97	0	48	0
Cc1ccc(-c2cc(=O)c3ccccc3[nH]2)cc1	0	0	0	0	0	0	-	-
Cc1cc(OC(C)C(=O)NCC(O)c2ccccc2)c2c(C)cc(=O)oc2c1 (centres undefined)	0	0	0	0	0	0	-	-
CCOc1ccc(-c2nnc(SCC(=O)Nc3ccc4c(c3)c3ccccc3n4CC)n2N)cc1	0	0	0	0	70.5	0	70.8	0
CCSc1nc(-c2ccccc2)nc(C(Cl)Cl)n1	0	0	94	0	98	0	100	0
Cc1noc(C)c1CSc1nc2sc3c(c2c(=O)n1C)CCCC3	0	0	0	0	0	0	-	-
COc1ccc(NC(=O)c2sc3ncnc(N4CCN(c5ccccn5)CC4)c3c2C)cc1Cl	0	0	-	0	57	0	0	-
CCCCCn1c(=O)[nH]c2cc(C(=O)O)ccc2c1=O	0	0	0	0	0	0	-	-
COC(CNC(=O)CCc1c(C)nc2c(c(C)nn2-c2ccc(C)cc2)c1C)OC	0	0	0	0	0	0	-	-
C/C(=N\NC(=O)C1COc2ccccc2O1)c1ccc(C)o1 (centres undefined)	0	0	0	0	0	0	-	-
CC(C)c1cc(C(C)C)c(S(=O)(=O)N2c3ccccc3[C@@]3(Br)C[C@H]4C(=O)N[C@@H](Cc5ccccc5)C(=O)N4[C@@H]23)c(C(C)C)c1	0	0	-	0	59.2	0	0	106.1
COc1cccc(C(=O)OCC(=O)Nc2cc(C)on2)c1OC	0	0	0	0	0	0	-	-
Oc1ccc(COCc2ccccc2)c2cccnc12	0	0	99	0	80	0	54	0
CCOC(=O)/C=c1\s/c(=C\c2sccc2C)c(=O)n1CC(=O)NCc1ccc(C)cc1	0	0	0	0	66	0	0	-
Cc1ccc(S(=O)(=O)N2CCCC2CNC(=O)c2ccc(F)c(F)c2)cc1 (centres undefined)	0	0	0	0	0	0	-	-
COc1ccc(OC2CCN(S(=O)(=O)c3ccc(OC)c(OC)c3)CC2)cc1	0	0	0	0	0	0	-	-
COc1cc(C2c3c(n[nH]c3C)C(=O)N2c2ccc(Br)cc2)ccc1O (centres undefined)	0	0	0	0	56	0	0	-
O=C(Cc1sc(-c2ccccc2Cl)nc1-c1ccccc1)Nc1ccc(F)cc1	0	0	0	0	64	0	0	-
CCCCCCc1cc2cc(C(=O)Nc3ccccc3)c(=O)oc2cc1O	0	0	112	0	97	0	61	57
COc1ccc(Cl)cc1NC(=O)[C@@]1(CC(=O)O)CC(/C=C/c2ccccc2)=NO1	0	0	-	0	0	0	-	-
N#CCC(=O)Nc1ccc(C(=O)OCC(=O)N(C2CCCCC2)C2CCCCC2)cc1	0	0	0	0	0	0	-	-
O=C(N/N=C/c1cc([N+](=O)[O-])ccc1N1CCNCC1)c1ccc([N+](=O)[O-])cc1	0	0	0	0	100.7	0	41.3	0
COc1ccc(-n2nc3c(N4CCC(C(=O)NC5CCCCC5)CC4)nnc(C)c3c2C)cc1	0	0	0	0	97	0	0	76
O=C(COC(=O)c1ccc(C(F)(F)F)cc1)NC(=O)NC1CCCC1	0	-	-	0	0	0	-	-
CCC(=O)Oc1ccc2c(C)cc(=O)oc2c1C	0	0	-	0	0	0	-	-

Compound activity deposited in PubChem BioAssay by several laboratories.
